Reference: PubChem BioAssay AID493168 (National Center for Advancing Translational Sciences (NCATS), 2011)
Results filed as inconclusive are left out. Entries that show only a call come without a potency. Calls of active or inactive are those of the source. Calls follow the shape of the dose curve; as a rule, active = well fitted inhibition curve with a large enough effect; inconclusive = small, poorly fitted or top-dose-only effect, or effect the other way; inactive = flat fitted curve, though single readings scatter.

target: Ubiquitin carboxyl-terminal hydrolase 2 (Homo sapiens) (UniProt O75604); test: Confirmation Assay for Inhibitors of Ubiquitin-specific Protease USP2a Using CHOP2 as the Reporter; settings: USP2 core, Ub-CHOP2 coupled reporter fluorescence; series mostly up to 38.3 µM; also: nearly all actives have a fitted effect of over 55% in size
Sequence (O75604 whole entry, looked up): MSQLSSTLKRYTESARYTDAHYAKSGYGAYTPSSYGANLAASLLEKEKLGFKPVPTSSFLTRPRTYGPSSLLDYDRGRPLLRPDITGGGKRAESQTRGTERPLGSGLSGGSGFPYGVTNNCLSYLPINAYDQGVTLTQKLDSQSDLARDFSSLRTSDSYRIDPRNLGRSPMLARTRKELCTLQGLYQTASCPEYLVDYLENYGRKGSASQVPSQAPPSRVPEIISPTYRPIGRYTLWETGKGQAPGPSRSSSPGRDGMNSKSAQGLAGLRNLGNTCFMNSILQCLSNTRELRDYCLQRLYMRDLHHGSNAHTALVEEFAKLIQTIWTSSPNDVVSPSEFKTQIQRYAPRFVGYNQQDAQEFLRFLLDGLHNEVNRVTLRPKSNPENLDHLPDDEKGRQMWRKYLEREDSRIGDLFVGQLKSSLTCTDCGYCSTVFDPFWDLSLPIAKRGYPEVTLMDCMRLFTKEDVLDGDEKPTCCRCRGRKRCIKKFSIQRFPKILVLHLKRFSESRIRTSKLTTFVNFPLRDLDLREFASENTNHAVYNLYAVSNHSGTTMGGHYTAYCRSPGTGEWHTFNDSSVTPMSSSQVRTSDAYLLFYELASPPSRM
How it was run: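 USP2 core (10 nM final) was preincubated with compound for 30 min at RT in Tris-HCl pH 8.0, CaCl2, beta-mercaptoethanol, CHAPS. Ub-CHOP2 and reporter substrate (25 nM final each) were added, and fluorescence (Ex 485/Em 531 nm) was read after 60 min.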
Potency is read from the fitted curve at half-maximal effect.

Compound | Potency
Cc1ccc(SCC(=O)NCC(C)C)cc1 | inactive
CC(=O)N1CCCc2cc(S(=O)(=O)CCC(=O)N3CCN(c4cccc(C)c4)C(C)C3)ccc21 (centres undefined) | inactive
Cc1cc(C(=O)NCc2ccco2)on1 | inactive
O=C(COc1ccccc1)N1CCN(C(=O)Cc2ccccc2)CC1 | inactive
NC1=NC(=O)/C(=C/c2cccc(-c3ccc(S(N)(=O)=O)cc3)c2)S1 | 9.27 µM (active)
C/C(CC(=O)N1CCCC1)=N\NC(=O)c1cc2ccccc2cc1O | inactive
O=C(CCCN1C(=O)c2ccccc2C1=O)NC1=NCCS1 | inactive
CCOc1ccc(-c2ccc(/C=C3/C(=N)N4C(C)=CSC4=NC3=O)o2)c([N+](=O)[O-])c1 | inactive
Nc1ccc2nc(-c3ccc(N)c(Cl)c3)[nH]c2c1 | inactive
CC(=O)COc1ccc2c(-c3ccccc3)cc(=O)oc2c1 | inactive
CCOC(=O)Nc1ccc(S(=O)(=O)Nc2cc(C)nc(C)n2)cc1 | inactive
O=C(c1ccc(CS(=O)(=O)c2ccc(Br)cc2)o1)N1CCCC1 | inactive
CC(=O)O[C@H]1[C@H](O)[C@H](Oc2c(O)c(C)c3c4c2[C@@H](C)CC[C@@H]4[C@@H](C)C[C@H]3C=C(C)C)O[C@@H](C)[C@H]1O | inactive
O=C(O)C1Nc2c(O)cc(Cl)c([N+](=O)[O-])c2C2C=CCC12 (centres undefined) | 9.27 µM (active)
C[C@@H]1CN([C@H](C)CO)C(=O)c2cc(NS(=O)(=O)c3ccc(F)cc3)ccc2O[C@@H]1CN(C)Cc1ccc(Cl)c(Cl)c1 | inactive
Cc1ccc(NC(=O)c2cc(-c3ccco3)nc3ccccc23)cc1S(=O)(=O)N1CCOCC1 | 11.7 µM (active)
O=C(N/N=C/C=C/c1ccccc1)c1ccncc1 | inactive
COc1ccc(-c2csc(N3CCN(C(=O)c4ccco4)CC3)n2)cc1 | inactive
CC(=O)OCC(=O)Nc1ccc(Cl)cc1Cl | inactive
COc1ccc(NC(=O)CSc2nc3sc(C)cc3c(=O)n2C)c(OC)c1 | inactive
CCCn1c(NC(=O)c2ccc(Br)cc2)nc2ccccc21 | inactive
Cc1ccc(C(=O)O/N=C/c2c(C(F)(F)F)nn(C)c2Sc2ccc(Cl)cc2)cc1 | inactive
O=C1Nc2ccccc2SC(c2ccccc2)C1O (centres undefined) | 13.1 µM (active)
Cc1c2c(=O)n(-c3nc4ccccc4s3)nc-2cc(O)n1Cc1ccccc1 | inactive
